Sampled rows, rich in hits. Any-hit rate of the full collection: about 4%.
KKLEB tox = reduces viability of KKLEB cystic fibrosis airway cells | AID 602141 | activity change (cytotoxicity), % at 5 µM | KKLEB CF airway cells viability, ATPlite luminescence, overnight; stronger effect = lower value; cells stimulated with P. aeruginosa culture filtrate | 360,000 compounds, 0.36% hits;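 active = corrected activity change at or below -50% at 5 µM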
TWEAK Fn14 block = TWEAK-Fn14 signaling inhibition | TWEAK-stimulated Fn14 reporter cells, luciferase luminescence, 8 h | inhibition, % at 10 µM | 360,000 compounds, 2% hits; in the data active = inhibition above about 50%
TROY NFkB inh = inhibitors of TROY-dependent NF-kB signaling; Q293 LMP1-TROYcd NF-kB luciferase reporter, 4 h; inhibition, % at 10 µM; 360,000 compounds, 0.98% hits; AID 1347056;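 active = compounds whose plate-normalised and pattern-corrected inhibition of the luciferase reporter signal at the single screening dose is 50% or more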
HIF-2a inh = inhibitors of HIF-2a | 786-0 RCC cells HIF-2a reporter, luciferase luminescence, overnight | inhibition, % at 18.8 µM | 360,000 compounds, 0.72% hits | AID 624352;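 active = inhibition of the luminescence signal of 40% or more relative to plate controls, in a single-dose primary screen at 18.75 µM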
Peg3 prom inh = Peg3 promoter activity inhibition; inhibition, % at 20 µM; HeLa PEG-Prom luciferase reporter, luminescence, overnight; 360,000 compounds, 1.7% hits; AID 588405;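 active = inhibition of at least 50% at 20 µM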
CF NFkB inh = cystic fibrosis NF-kB activation inhibition; KKLEB NF-kB-GFP reporter, PAF-induced, GFP fluorescence overnight; inhibition, % at 5 µM; AID 588850; 360,000 compounds, 0.86% hits;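 active = at least 50% inhibition at 5 µM, scaled per plate between neutral and stimulator controls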;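 also: PAF is a Pseudomonas aeruginosa culture filtrate used as stimulus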
A number is an active result.

Screening CCCc1cc(=O)oc2c(C)c3occ(C)c3cc12 returned KKLEB tox inactive, TWEAK Fn14 block inactive, TROY NFkB inh inactive, HIF-2a inh inactive, Peg3 prom inh inactive and CF NFkB inh inactive.
CCOC(=O)c1cc(NC(=O)c2ccc(Cl)cc2)c(=O)n2c1oc1ccc(Cl)cc12 was read as KKLEB tox -58.4, TWEAK Fn14 block inactive, TROY NFkB inh inactive, HIF-2a inh inactive, Peg3 prom inh inactive and CF NFkB inh inactive.
`COc1ccc(N/C=C2\CCc3ccccc3C2=O)cc1` gave KKLEB tox inactive, TWEAK Fn14 block 87, TROY NFkB inh 70, HIF-2a inh inactive, Peg3 prom inh inactive and CF NFkB inh inactive.
O=C(NCCO)C(=O)NCC1OCCCN1S(=O)(=O)c1ccc2c(c1)OCCO2 (stereo not given) was read as KKLEB tox inactive, TWEAK Fn14 block inactive, TROY NFkB inh inactive, HIF-2a inh inactive, Peg3 prom inh inactive and CF NFkB inh inactive.
Cc1ccccc1-c1nc(SCc2cccnc2)c2c(=O)n(C)c(=O)n(C)c2n1 was read as KKLEB tox inactive, TWEAK Fn14 block inactive, TROY NFkB inh inactive, HIF-2a inh inactive, Peg3 prom inh 64.2 and CF NFkB inh inactive.
`CC1CCCN(Cc2nc3c(c(=O)n(C)c(=O)n3C)n2CCCc2ccccc2)C1` (stereo not given) gave KKLEB tox inactive, TWEAK Fn14 block inactive, TROY NFkB inh inactive, HIF-2a inh inactive, Peg3 prom inh inactive and CF NFkB inh inactive.
`CCOC(=O)c1ccc(Nc2sc(C(=O)c3cccc([N+](=O)[O-])c3)c(N)c2C#N)cc1` gave KKLEB tox inactive, TWEAK Fn14 block inactive, TROY NFkB inh inactive, HIF-2a inh inactive, Peg3 prom inh 52 and CF NFkB inh inactive.
Screening O=C(CNC(=O)c1ccncc1)N/N=C/c1ccc(O)cc1O returned KKLEB tox inactive, TWEAK Fn14 block inactive, TROY NFkB inh inactive, HIF-2a inh inactive, Peg3 prom inh inactive and CF NFkB inh inactive.
`O=C(COC(=O)c1ccc(Br)cc1)NC1CCCC1` gave KKLEB tox inactive, TWEAK Fn14 block inactive, TROY NFkB inh inactive, HIF-2a inh inactive, Peg3 prom inh inactive and CF NFkB inh inactive.
`CCCCN(C(=O)c1ccc(S(=O)(=O)N(C)C)cc1)c1nc2ccccc2s1` gave KKLEB tox inactive, TWEAK Fn14 block inactive, TROY NFkB inh inactive, HIF-2a inh inactive, Peg3 prom inh inactive and CF NFkB inh inactive.
For CC(C)c1nc(SCc2c(F)cccc2Cl)c2c(=O)n(C)c(=O)n(C)c2n1 the results were KKLEB tox inactive, TWEAK Fn14 block inactive, TROY NFkB inh inactive, HIF-2a inh inactive, Peg3 prom inh 62.8 and CF NFkB inh inactive.
`COc1ccc(C(=O)Nn2c(SCc3cccc([N+](=O)[O-])c3)nc3ccccc3c2=O)cc1` gave KKLEB tox inactive, TWEAK Fn14 block 79, TROY NFkB inh 76, HIF-2a inh inactive, Peg3 prom inh inactive and CF NFkB inh inactive.
CCC(Sc1ccc2nnc(CCNS(=O)(=O)c3ccc(OC)cc3)n2n1)C(=O)OC (stereo not given) was read as KKLEB tox inactive, TWEAK Fn14 block inactive, TROY NFkB inh inactive, HIF-2a inh inactive, Peg3 prom inh inactive and CF NFkB inh inactive.
`COc1ccccc1CCC(=O)N(C)CC(=O)Nc1ccc(Cl)c(C(F)(F)F)c1` gave KKLEB tox inactive, TWEAK Fn14 block inactive, TROY NFkB inh inactive, HIF-2a inh inactive, Peg3 prom inh inactive and CF NFkB inh inactive.
`Cc1cc(NCc2ccccc2)n2ncc(-c3ccccc3)c2n1` gave KKLEB tox inactive, TWEAK Fn14 block inactive, TROY NFkB inh inactive, HIF-2a inh inactive, Peg3 prom inh inactive and CF NFkB inh inactive.
For C/C(=N\N1C(=O)CSC1=S)c1ccc(Br)cc1 the results were KKLEB tox inactive, TWEAK Fn14 block inactive, TROY NFkB inh inactive, HIF-2a inh inactive, Peg3 prom inh inactive and CF NFkB inh inactive.
Cc1cc(C)c(OCC(=O)Nc2cccc(NC(=O)c3ccco3)c2)c(Br)c1 was read as KKLEB tox inactive, TWEAK Fn14 block 56, TROY NFkB inh inactive, HIF-2a inh inactive, Peg3 prom inh inactive and CF NFkB inh inactive.
`CCN(c1ccccc1)S(=O)(=O)c1cc(C(=O)Nc2cccc(Cl)c2)ccc1F` gave KKLEB tox inactive, TWEAK Fn14 block 68, TROY NFkB inh inactive, HIF-2a inh inactive, Peg3 prom inh inactive and CF NFkB inh inactive.
Cc1cc(Br)ccc1NC(=O)CN(C)C(=O)c1cc(S(=O)(=O)N(C)C)ccc1N1CCCC1 was read as KKLEB tox inactive, TWEAK Fn14 block 87.9, TROY NFkB inh inactive, HIF-2a inh inactive, Peg3 prom inh inactive and CF NFkB inh inactive.
